{
  "source": "PubChem BioAssay (NCI)",
  "note": "About 83,000 compounds went through this panel and 20% of them were active in at least one assay; those are over-represented in the sample as a whole.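 Testing used 96-well plates and a 48-hour single-concentration exposure. Example: -40 means 40% of the starting cells died.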 Activity calls are given as the source filed them.",
  "data": [
    {"system": "HOP-92 NSCLC", "experiment": "NCI-60 one-dose screen, 48 h (100 = growth as untreated, 0 = no growth, -100 = all killed)", "conditions": "10 µM unless noted", "description": "Growth inhibition of the HOP-92 human Non-Small Cell Lung tumor cell line is measured as a screen for anti-cancer activity. Cells are grown in 96 well plates and exposed to the test compound for 48 hours. Compounds are tested at a single concentration, which is 10^-5 M for most compounds. The reported endpoint is percent growth (GI% or GIPRCNT), where numbers from 0 - 100% represent growth inhibition, and numbers from -100% - 0 represent cell death. For example, a value of 40 represents 60% growth inhibition. A value of 0 means no net growth occurred over the course of the experiment. A value of -40 indicates 40% of cells at the beginning of the experiment died by the end of the experiment. A value of -100 means all cells are dead at the end of the experiment.\nNCI-60 Human Tumor Cell Lines Screen was performed using the standard one-dose NCI protocol, which is described in more detail at https://dtp.cancer.gov/discovery_development/nci-60/default.htm.\nCompounds with GIPRCNT values below 10 were considered active. Activity score was based on GIPRCNT using the following formula: […]\nScore is 0 for GIPRCNT values of 100 or above, 50 for GIPRCNT values of 0, and 100 for GIPRCNT values of -100.", "values": [
      {"smiles": "NS(=O)(=O)c1ccc(Nc2nc(SCC(=O)c3ccc(Cl)cc3)nc3ccccc23)cc1", "growth": "84.4% (inactive)"},
      {"smiles": "O=C(c1ccc(Cl)cc1)C1[C@H](c2ccc(Cl)cc2)[C@@H](c2ccccc2)NC12C(=O)Nc1ccc(Br)cc12", "note": "(stereo not given in full)", "growth": "-1.5% (active)"},
      {"smiles": "O=C(CCN1C(=O)/C(=C/c2ccccc2F)SC1=S)N1CCOCC1", "growth": "133% (inactive)"},
      {"smiles": "CCOC(=O)c1c(Nc2ccccc2)nn2c(-c3ccco3)c(C#N)cnc12", "growth": "68% (inactive)"},
      {"smiles": "COc1ccc(N/N=C/c2c(-c3ccc(S(C)(=O)=O)cc3)nc3ccccn23)cc1", "growth": "23% (inactive)"},
      {"smiles": "COC(=O)c1ccc(NC(=S)N2CCc3ccc([N+](=O)[O-])cc3C2)cc1O", "growth": "99.7% (inactive)"},
      {"smiles": "Fc1ccc(-c2cc3nc(C(Cl)Cl)nc(-c4ccc(Cl)cc4)n3n2)cc1", "growth": "24.7% (inactive)"},
      {"smiles": "CC(=O)c1ccc(Nc2nc(SC(C)C)nc(-c3ccccc3)c2C#N)cc1", "growth": "70.2% (inactive)"},
      {"smiles": "N=C1CC(=O)NN1C(=O)CSc1nc2sc3c(c2c(=O)n1-c1ccc(Cl)cc1)CCCC3", "growth": "80.1% (inactive)"},
      {"smiles": "C#Cc1nc(C2=C(C)C(O)CC2)cs1", "note": "(stereo not given)", "growth": "115% (inactive)"},
      {"smiles": "Cc1cc2nc3c4cc(Cl)ccc4n(CC(=S)NCCN(C)C)c3nc2cc1C", "growth": "-6.84% (active)"},
      {"smiles": "CC(=NNc1ncnc2ccccc12)c1ccc(S(C)(=O)=O)cc1", "growth": "95.1% (inactive)"},
      {"smiles": "C#C[C@]1(O)CC[C@H]2[C@@H]3CC=C4c5sc(Nc6ccc(Cl)cn6)nc5CC[C@]4(C)[C@H]3CC[C@@]21C", "growth": "59.5% (inactive)"},
      {"smiles": "Clc1ccc2c(NCCCn3ccnc3)c3oc4ccc(Cl)cc4c3nc2c1", "growth": "57.4% (inactive)"},
      {"smiles": "N[C@@H](Cc1cn(-c2ccnc3ccccc23)nn1)C(=O)O", "growth": "101% (inactive)"},
      {"smiles": "COc1cccc(N2CCN(c3ncnc4c3[nH]c3ccc(F)cc34)C[C@@H]2C)c1", "growth": "-27.1% (active)"},
      {"smiles": "N#Cc1nc(-c2ccccc2)oc1N1CCC(CO)C1", "note": "(stereo not given)", "growth": "129% (inactive)"},
      {"smiles": "N#Cc1c(-c2ccc(Cl)cc2)nc(SCc2ccc(F)cc2)nc1N1CCNCC1", "growth": "6.64% (active)"},
      {"smiles": "COc1ccc(CNS(=O)(=O)/N=C2\\NC(=O)NC2=C(Cl)Cl)cc1", "growth": "-2.17% (active)"},
      {"smiles": "CN(C)c1ccc(-c2c(NC(C)(C)C)nc3c(OCCc4ccccc4)cccn23)cc1", "growth": "-27.5% (active)"},
      {"smiles": "CC(C)(O)c1cncc(-c2ccc3ncnc(N4CCc5cc(F)c(Cl)cc54)c3c2)c1", "growth": "-6.69% (active)"},
      {"smiles": "CS(=O)(=O)c1ccc(-c2nc3ccccn3c2/C=N/Nc2nc(-c3ccc(Cl)cc3)cs2)cc1", "growth": "96.4% (inactive)"},
      {"smiles": "COc1ccc(/C=C2\\SC(=Nc3cc(C)on3)NC2=O)cc1", "growth": "94.4% (inactive)"},
      {"smiles": "CC(=O)Oc1ccccc1C(=O)Nc1ccc(C(=O)/C=C/c2cccs2)cc1", "growth": "108% (inactive)"},
      {"smiles": "COc1cc(-c2ccc3ncnc(NC(C)c4ccccc4)c3c2)cnc1OC", "note": "(stereo not given)", "growth": "20.1% (inactive)"},
      {"smiles": "COc1ccc(-c2cc(C(=O)N=Nc3c(O)[nH]c4ccccc34)c3ccccc3n2)cc1OC", "growth": "89.5% (inactive)"},
      {"smiles": "CN(C)CCCNc1c2ccc(Cl)cc2nc2c1oc1ccc(Cl)cc12", "growth": "21.8% (inactive)"},
      {"smiles": "C/C(=N/NC(N)=S)c1ccc(Nc2nc(SCC(C)C)nc(-c3ccc(F)cc3)c2C#N)cc1", "growth": "-39.1% (active)"},
      {"smiles": "CCOC(=O)c1c(Nc2ccccc2)nn2c(N)c(C#N)c(-c3ccc(Cl)cc3)nc12", "growth": "43.2% (inactive)"},
      {"smiles": "COc1ccc(C(=O)c2cc(C(=O)/C=C/c3c(Cl)cccc3Cl)c3cc(C)ccn23)cc1", "growth": "97.3% (inactive)"},
      {"smiles": "CC1=C(C)C(=O)C(Nc2ccccc2)=C(Cl)C1=O", "growth": "46% (inactive)"},
      {"smiles": "CC(C)(C)OC(=O)N1C(=O)c2c(c3c4ccccc4[nH]c3c3ccc4ccccc4c23)C1=O", "growth": "87.9% (inactive)"},
      {"smiles": "COc1ccc(-c2nc3ccc(-c4nnc(SCC(=O)Nc5ccc(C(=O)/C=C/c6ccc(Cl)cc6)cc5)o4)cc3[nH]2)cc1OC", "growth": "105% (inactive)"},
      {"smiles": "Cn1c(SCC(=O)c2cccs2)nc2ccccc2c1=O", "growth": "87.3% (inactive)"},
      {"smiles": "O=C(N/N=C/c1ccc([N+](=O)[O-])o1)c1[nH]c2ccc(Br)cc2c1-c1ccccc1", "growth": "-4.17% (active)"},
      {"smiles": "COc1cc(/C=C/C(=O)c2cc(OC)c(OC)c(OC)c2)ccc1OCc1ccccc1", "growth": "58.4% (inactive)"},
      {"smiles": "CCN1C(=S)N(c2ccccc2)C2NC(=O)N(/N=C/C=C/c3ccccc3OC)C21", "note": "(stereo not given)", "growth": "72.3% (inactive)"},
      {"smiles": "O=[N+]([O-])c1ccc(O)c2ncccc12", "growth": "40.1% (inactive)"},
      {"smiles": "CCOc1ccc([C@H]2C(C(=O)c3ccc(Cl)cc3)C3(N[C@@H]2c2ccccc2)C(=O)Nc2ccc(Br)cc23)cc1", "note": "(stereo not given in full)", "growth": "16% (inactive)"},
      {"smiles": "C#Cc1nc(C2=C(C)C(OC(=O)CCC(=O)O)CC2)cs1", "note": "(stereo not given)", "growth": "106% (inactive)"}
    ]}
  ]
}
